# In PubChem BioAssay:
# Active and inactive are the calls of the source.
# How the values were obtained:
# [1] = A549 cell viability effects, profiling panel, calcein-AM fluorescence, 48 h, basal (AID 1162); settings: higher = more signal
# [2] = adipocyte viability effects, profiling panel, cell-based, 3T3-L1 adipocytes, calcein-AM fluorescence, 48 h, basal (AID 1163); settings: 3T3-L1 adipocytes viability, higher = more signal
# [3] = HepG2 cell viability effects, profiling panel, calcein-AM fluorescence, 48 h, basal (AID 1164); settings: higher = more signal
# [4] = MM1S cell viability effects, profiling panel, calcein-AM fluorescence, 48 h, basal (AID 1165); settings: higher = more signal;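 note: viability of MM1S multiple myeloma cells under basal unstimulated conditions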
# [5] = basal RPMI8226 viability, no added stimulus, profiling panel, cell-based, calcein-AM fluorescence, 48 h, PK04 Diversity Set (AID 1166); settings: RPMI8226 myeloma viability, higher = more signal;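 note: cells grown under basal conditions without added stimulus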
# [6] = basal HepG2 mitochondrial membrane potential changes, profiling panel, cell-based, JC-1 fluorescence, 24 h, 100 nL compound (AID 1167); settings: higher = more signal
# [7] = basal 3T3-L1 adipocyte mitochondrial potential changes, profiling panel, cell-based, JC-1 fluorescence, 3T3-L1 adipocytes, 24 h, 100 nL compound (AID 1168); settings: JC-1 mitochondrial fluorescence, higher = more signal, called active from +8 up or from −8 down
# [8] = basal RPMI8226 mitochondrial membrane potential changes, profiling panel, cell-based, JC-1 fluorescence, 24 h, 100 nL compound (AID 1169); settings: RPMI8226 myeloma, JC-1 mitochondrial potential fluorescence, higher = more signal
# [9] = basal MM1S mitochondrial membrane potential changes, profiling panel, cell-based, JC-1 fluorescence, 24 h, 100 nL compound (AID 1170); settings: higher = more signal
# [10] = A549 lung cancer cell viability effects, profiling panel, resazurin fluorescence, 24 h, PK04 Diversity Set (AID 1171); settings: higher = more signal, called active from +8 up or from −8 down
# Note: test concentration not given here.
Structure (SMILES),z-score [1],z-score [2],z-score [3],z-score [4],z-score [5],z-score [6],z-score [7],z-score [8],z-score [9],z-score [10]
CCCC[C@H]1OB(O)C[C@H]2C1=C(COc1ccccc1)C[C@H]1C(=O)N(Cc3ccccc3)C(=O)[C@H]12,0.358,0.488,-0.429,-1.09,-1.08,0.989,0.241 (inactive),-0.163,-0.446,0.574 (inactive)
C=CC[C@]1(C(=O)NCCN2CCOCC2)N=C(c2ccc(OCCCO)cc2)O[C@H]1c1ccccc1N=[N+]=[N-],0.0657,0.572,0.353,-1.05,-0.766,1.03,1.98 (inactive),-0.701,0.472,0.0624 (inactive)
CC(=O)N1Cc2ccccc2C[C@@]2(N=C(c3ccc(OCCCO)cc3)O[C@H]2c2ccccc2)C1=O,-1.09,0.609,-1.31,-2.19,-3.36,1.8,0.234 (inactive),-1.15,-0.438,-2.8 (inactive)
CCCNC(=O)[C@@]1(c2ccc([N+](=O)[O-])cc2)CC(=O)N(CC23CC4CC(CC(C4)C2)C3)[C@@H]1c1ccc(CO)cc1I,-1.29,-0.738,-4.9,-3.81,-4.32,0.243,-0.0911 (inactive),-0.872,-2.18,-3.39 (inactive)
[N-]=[N+]=NCc1ccccc1[C@@H]1OC(c2ccc(OCCCO)cc2)=N[C@]1(Cc1ccccc1N=[N+]=[N-])C(N)=O,-0.533,0.306,0.0804,-1.01,-2.22,-1.5,-1.92 (inactive),-0.918,-0.0745,-0.139 (inactive)
O=c1cccc(-c2ccc3ccccc3c2)o1,-0.996,-0.696,-0.644,-0.332,-0.406,-1.31,0.529 (inactive),0.463,-0.288,-0.223 (inactive)
Cn1c2c(c3ccccc31)C(=O)C1NC2C=CC1(C)C(=O)OCc1ccccc1 (stereo not given),-0.618,-0.0704,0.583,-0.175,0.0208,0.603,-1.65 (inactive),-0.0327,0.426,-0.078 (inactive)
O=C1O[C@@H](c2ccccc2)[C@@H](c2ccccc2)N2[C@@H](c3ccccc3OCCO)[C@]3(C(=O)Nc4ccc(C#CC5(O)CCCCCC5)cc43)[C@@H](C(=O)NC[C@H](O)c3ccccc3)[C@H]12,-0.724,0.737,-3.6,-3.31,-4.17,-1.14,0.986 (inactive),-0.935,-1.98,-2.91 (inactive)
O=C1C2C=CC(C(O)CCc3ccccc3)N(Nc3ccccc3)C2C(=O)N1c1ccccc1 (stereo not given),-1.22,-1.12,0.203,-0.46,0.198,-2.35,-0.727 (inactive),-0.278,-0.174,-0.424 (inactive)
COc1c(C)cc(-c2cc3c(c(-c4ccccc4)n2)[Si](C(C)C)(C(C)C)O[C@H]3c2ccccc2)cc1C,-0.77,-0.11,-0.0094,-0.521,-1.98,-1.21,-1 (inactive),-0.016,-0.198,-0.0824 (inactive)
CC[C@@H]1C=C(C(=O)O)[C@H](c2ccc(C(C)C)cc2)N1S(=O)(=O)c1ccc(C)cc1,-0.658,-0.178,-0.391,-0.683,-0.251,-0.961,0.495 (inactive),-0.971,-0.574,-0.42 (inactive)
CCOC(=O)C1=CC[C@@H](c2ccccc2)N(S(=O)(=O)c2ccc(C)cc2)[C@H]1c1ccc(C#N)cc1,0.423,-0.574,-0.178,-0.306,-0.973,0.51,-1.12 (inactive),0.124,-0.725,1.39 (inactive)
COC(=O)[C@@]1(Cc2ccc(OC)cc2)[C@H]2c3cc(C(=O)N4CCCC4)n(CCc4ccccn4)c3C[C@H]2CN1C(=O)c1ccccc1,-0.991,1.13,-0.946,0.0275,-1.7,1.1,-1.59 (inactive),-0.161,0.00382,-0.201 (inactive)
C=C[C@@H](C)[C@@H](OC(=O)Nc1ccc(OC)cc1)c1ccc(O)c2ccccc12,-1.24,-0.336,-1.63,-2.72,-4.29,-3.19,-0.425 (inactive),-1.13,-1.23,-0.527 (inactive)
Cc1ccc(N2C(=O)c3ccccc3[C@@H](C(=O)NCC(C)C)[C@@H]2c2ccc(CO)cc2)nc1,0.593,-0.136,0.558,-0.0617,0.662,2.02,1.09 (inactive),-0.482,0.133,-0.613 (inactive)
[N-]=[N+]=Nc1ccccc1[C@@H]1OC(c2ccc(OCCCO)cc2)=N[C@]1(CCS(=O)(=O)c1ccccc1)C(=O)O,0.926,-0.149,0.846,-0.57,-1.47,-3.18,-1.07 (inactive),-0.373,-1.17,0.343 (inactive)

Structure (SMILES),z-score [1],z-score [2],z-score [3],z-score [4],z-score [5],z-score [6],z-score [7],z-score [8],z-score [9],z-score [10]
Cc1ccc(C(C)CC(O)C2C=CC3C(=O)NC(=O)C3N2Nc2ccccn2)o1 (stereo not given),0.378,-0.671,1.37,-0.333,0.635,0.117,-0.0169 (inactive),-0.263,-0.408,-0.793 (inactive)
C=CCOC(=O)[C@@H]1[C@H]2C(=O)O[C@H](c3ccccc3)[C@H](c3ccccc3)N2[C@H](c2ccc(OCCOC(=O)[C@H]3C[C@H]4C(=O)N[C@@H](CC(C)C)C(=O)N4[C@H]3c3cccc(OCCO)c3)cc2)[C@@]12C(=O)Nc1ccc(I)cc12,0.704,1.54,-0.533,-0.727,-1.34,-1.91,1.59 (inactive),-0.946,-1.2,-0.304 (inactive)
CCOC(=O)C[C@H]1[C@H](OC(=O)c2ccccc2-c2ccccc2)[C@@H](NC(=O)c2ccc(-c3ccccc3)cc2)c2cc(OCCCO)ccc2N1C(=O)c1ccccc1,0.168,0.405,0.188,0.0425,-0.602,1.5,0.247 (inactive),-0.312,-0.0178,0.0248 (inactive)
COc1ccc([Si](C)(C)[C@H]2[C@H](CC(=O)N3CCC[C@H]3CO)O[C@@]3(C(=O)N(c4ccccc4)c4ccccc43)[C@@H]2C)cc1,1.35,0.42,0.628,1.63,0.912,2.53,-0.667 (inactive),0.421,-0.947,1.63 (inactive)
C=CCC(OC(C)=O)[C@@H]1[C@@H](N(Cc2cc3ccccc3o2)C(=O)c2ccc(C)cc2)c2cc(OCCCO)ccc2N1C(=O)c1ccc(-c2ccccc2)cc1 (stereo not given in full),2.54,1.34,1.8,0.217,1.46,2.87,-0.314 (inactive),0.614,-0.763,0.875 (inactive)
CC(C)N1C(=O)c2ccccc2[C@](C)(C(=O)NCCCN(C)C)[C@@H]1c1ccc(CO)cc1,0.415,0.302,0.446,-0.0937,-0.384,0.861,-0.253 (inactive),-0.13,0.413,0.565 (inactive)
O=C(CS)NCCCCCCNC(=O)[C@H]1C[C@H]2C(=O)N3CCC[C@H]3C(=O)N2[C@H]1c1ccc(O)cc1,-0.683,0.646,0.0725,-0.213,1.07,-1.12,-0.0423 (inactive),-0.0782,-0.419,0.985 (inactive)
COC(=O)c1nc2oc1CC[C@@H](CO)NC(=O)N(C)Cc1cn(nn1)C[C@H](Cc1ccccc1)NC2=O,-0.0651,-0.734,0.786,0.648,0.854,0.136,0.694 (inactive),0.263,-1.48,-0.0624 (inactive)
CCN(CC)c1ccc(N2CC=CC34O[C@@H]5C=CCOC(=O)[C@@H]5[C@H]3C(=O)N(CCCCCO)[C@@H]4C2=O)cc1 (stereo not given in full),-0.46,1.1,-0.0753,-0.0913,0.199,0.497,0.876 (inactive),0.0564,1.65,-0.0833 (inactive)
COCCOC(=O)N1C(=O)[C@@]2(c3cc(C#CCC(C(=O)OC)C(=O)OC)ccc31)[C@H](c1ccc(OCCO)cc1)N1[C@H](c3ccccc3)[C@H](c3ccccc3)OC(=O)[C@H]1[C@@H]2C(=O)NC[C@H](O)c1ccccc1,0.185,0.102,1.56,0.446,-2.01,0.177,1.39 (inactive),-0.749,-1.61,0.0076 (inactive)
CO[C@H]1O[C@H](CO)[C@@H](OC(=O)Nc2ccccc2-c2ccccc2)[C@H](OC(=O)Nc2ccccc2-c2ccccc2)[C@H]1OC(=O)Nc1ccccc1-c1ccccc1,-1.46,1.22,-1.31,-1.4,-1.44,-0.0136,0.908 (inactive),-0.87,0.116,-2.56 (inactive)
Cc1ccc([C@H]2C(C(=O)O)=C[C@@H](C(C)C)N2S(=O)(=O)c2ccc(C)cc2)cc1,-0.828,-0.762,-0.639,0.0411,-1.48,-0.713,-0.385 (inactive),0.59,-0.809,-0.194 (inactive)
Cc1ccc(F)cc1S(=O)(=O)N[C@@H]1CCN(Cc2ccc(C(F)(F)F)cc2)C1,-0.455,-1.68,-1.82,-2.4,-2.09,-3.18,-0.332 (inactive),-0.615,-1.75,-0.196 (inactive)
CC(=O)n1cc(C(O)C2C=CC3C(=O)N(c4ccccc4)C(=O)C3N2Nc2ccc(C#N)cc2)c2ccccc21 (stereo not given),1.38,-0.876,0.52,0.245,-0.434,-1.04,-0.855 (inactive),0.423,-0.488,1.52 (inactive)
COCCn1c(C(=O)N2CCCC2)cc2c1C[C@H]1CN(C(=O)c3ccccc3)[C@@](Cc3ccc(OC)cc3)(C(=O)OC)[C@@H]21,0.476,0.238,1.35,0.776,0.426,2.71,0.0944 (inactive),0.00347,-0.828,-0.253 (inactive)
CN(C)CCCN1C(=O)[C@@]2(c3ccc([N+](=O)[O-])cc3)CC(=O)N(C3CCCCC3)[C@@H]2c2ccc(CO)cc21,-0.397,0.962,-0.816,-0.0337,0.505,0.446,-0.274 (inactive),0.764,-0.725,0.572 (inactive)
